{
  "source": "PubChem BioAssay AID1347142",
  "about": "(National Center for Advancing Translational Sciences (NCATS), 2019)",
  "note": "Inconclusive results are not listed. Unmarked numbers belong to inactive results. Calls of active or inactive are those of the source. Calls follow the shape of the dose curve; as a rule, active = well fitted inhibition curve with a large enough effect; inconclusive = small, poorly fitted or top-dose-only effect; inactive = no such curve, though single readings can be large or run the other way. Also: nearly all actives have a fitted effect of over 80% in size. For activity change, negative = inhibition in this document: 0% is about no effect. Potency is read from the fitted curve at half-maximal effect.",
  "data": [
    {"target": "N-terminal Xaa-Pro-Lys N-methyltransferase 1 (Homo sapiens) (UniProt Q9BV86)", "sequence (Q9BV86 whole entry, looked up)": "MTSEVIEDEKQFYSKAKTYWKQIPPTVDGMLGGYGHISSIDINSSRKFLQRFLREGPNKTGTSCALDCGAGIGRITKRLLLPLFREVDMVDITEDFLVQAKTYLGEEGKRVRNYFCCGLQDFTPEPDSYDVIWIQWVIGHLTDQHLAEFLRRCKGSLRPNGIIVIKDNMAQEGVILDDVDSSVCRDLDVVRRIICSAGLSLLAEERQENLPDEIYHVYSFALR", "assay": "qHTS Assay for Inhibitors of N-terminal methyltransferase 1 (NTMT1): ThioGlo3 Assay Confirmatory Screen, Round 1.", "conditions": "NTMT1 SAHH-coupled ThioGlo3 fluorescence, 30 min; series mostly up to 56.8 µM; activity change, negative = inhibition: at the top concentration", "procedure,_shortened": "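Human NTMT1 at 125 nM was preincubated 1 min at room temperature with compounds at various concentrations or 1 uM RCC1-6 control. Substrate mix (100 uM SAM, 10 uM SAHH, 15 uM ThioGlo3) was added, and fluorescence (Ex 340/Em 450 nm) was read at start and after 30 min, normalized to background.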", "values": [
      {"smiles": "COc1cc2c(NC3CCN(C(C)C)CC3)nc(N3CCCCC3)nc2cc1OCCOCCN(C)C", "Potency": "27.1 µM (active)"},
      {"smiles": "CNc1ncnc2c1ncn2[C@@H]1O[C@H](CO)[C@@H](O)[C@H]1O", "activity change, negative = inhibition": "10.2%"},
      {"smiles": "COc1cc2c(NC3CCN(C(C)C)CC3)nc(N3CCC(F)(F)CC3)nc2cc1OCCCN1CCCC1", "Potency": "24.1 µM (active)"},
      {"smiles": "COc1cc2c(NC3CCN(C4CCCCC4)CC3)nc(N3CCCN(C(C)C)CC3)nc2cc1OCCCN1CCCCC1", "Potency": "24.1 µM (active)"},
      {"smiles": "COc1cc2nc(N(C)C)nc(NC3CC3)c2cc1OC", "activity change, negative = inhibition": "-25.2%"},
      {"smiles": "Nc1ncnc2c1ncn2C1CC(O)C(CO)O1", "note": "(stereo unspecified)", "activity change, negative = inhibition": "-15.5%"},
      {"smiles": "Nc1ncnc2c1nc(Br)n2C1CC(O)C(CO)O1", "note": "(stereo unspecified)", "activity change, negative = inhibition": "6.52%"},
      {"smiles": "COc1cc2c(NC3CCN(CC4CCCCC4)CC3)nc(N3CCCN(C(C)C)CC3)nc2cc1OCCCN1CCCCC1", "Potency": "24.1 µM (active)"},
      {"smiles": "COc1cc2nc(N3CCCN(C)CC3)nc(NC3CCN(C)CC3)c2cc1OC", "Potency": "21.5 µM (active)"},
      {"smiles": "COc1cc2nc(N3CCN(C)CC3)nc(N3CCN(C(C)=O)CC3)c2cc1OC", "Potency": "21.5 µM (active)"},
      {"smiles": "COc1cc2c(NC3CCN(C4CCCCC4)CC3)nc(N3CCCCC3)nc2cc1OCCCN1CCCCC1", "Potency": "24.1 µM (active)"},
      {"smiles": "COc1cc2c(NC3CCN(CC4CCCCC4)CC3)nc(N3CCCCCC3)nc2cc1OCCOCCN(C)C", "Potency": "27.1 µM (active)"},
      {"smiles": "Nc1ncnc2c1ncn2C1OC(COP(=O)(O)O)C(O)C1O", "note": "(stereo unspecified)", "activity change, negative = inhibition": "-21.2%"},
      {"smiles": "Nc1ncnc2c1ncn2[C@@H]1O[C@H](CO)[C@@H](O)[C@@H]1O", "activity change, negative = inhibition": "-9.54%"},
      {"smiles": "COc1cc2c(NC3CCN(C)CC3)nc(N3CCCN(C)CC3)nc2cc1OCCCN1CCCCC1", "Potency": "24.1 µM (active)"},
      {"smiles": "OC[C@H]1O[C@@H](n2cnc3cncnc32)[C@H](O)[C@@H]1O", "Potency": "2.41 µM (active)"},
      {"smiles": "Nc1nc(=S)c2ncn([C@H]3O[C@@H](CO)[C@@H](O)[C@@H]3O)c2[nH]1", "Potency": "13 µM (active)"},
      {"smiles": "C/C(=C\\CNc1ncnc2c1ncn2[C@@H]1O[C@@H](CO)[C@@H](O)[C@H]1O)CO", "activity change, negative = inhibition": "-23.4%"},
      {"smiles": "COc1cc2c(NC3CCN(CC4CCCCC4)CC3)nc(N3CCCN(C)CC3)nc2cc1OCCOCCN(C)C", "Potency": "24.1 µM (active)"},
      {"smiles": "NCCNC(=O)Cc1ccc(NC(=O)Cc2ccc(Nc3ncnc4c3ncn4[C@@H]3O[C@H](CO)[C@@H](O)[C@H]3O)cc2)cc1", "activity change, negative = inhibition": "-1.16%"},
      {"smiles": "COc1cc2c(NC3CCN(C)CC3)nc(N3CCCN(C)CC3)nc2cc1OCCCC(C)C", "Potency": "24.1 µM (active)"},
      {"smiles": "Cn1cnc2c(ncn2[C@@H]2O[C@H](CO)[C@@H](O)[C@H]2O)c1=N", "activity change, negative = inhibition": "-5.6%"},
      {"smiles": "Nc1ncnc2c1ncn2[C@@H]1O[C@H](COP(=O)(O)O)[C@@H](O)[C@@H]1O", "activity change, negative = inhibition": "13.1% [at 27.4 µM]"},
      {"smiles": "COc1cc2nc(N3CCCN(C)CC3)nc(NC3CCN(Cc4ccccc4)CC3)c2cc1OC", "Potency": "27.1 µM (active)"},
      {"smiles": "COc1cc2c(NC3CCN(C(C)C)CC3)nc(N3CCCN(c4ccccc4)CC3)nc2cc1OCCCN1CCCC1", "Potency": "17.1 µM (active)"},
      {"smiles": "COc1cc2nc(N3CCN(C)CC3)nc(NC3CCCC3)c2cc1OC", "Potency": "24.1 µM (active)"},
      {"smiles": "Nc1ncnc2c1nc(N1CCCCC1)n2[C@@H]1O[C@@H]2COP(=O)(O)O[C@H]2[C@H]1O", "activity change, negative = inhibition": "-18.6%"},
      {"smiles": "CCN1CCCN(c2nc(NC3CCN(C(C)C)CC3)c3cc(OC)c(OCCCN4CCCCC4)cc3n2)CC1", "Potency": "24.1 µM (active)"},
      {"smiles": "COc1cc2c(NC3CCN(C)CC3)nc(N3CCN(C)CC3)nc2cc1OCCOCCN(C)C", "Potency": "21.5 µM (active)"},
      {"smiles": "COc1cc2nc(NC3CCN(Cc4ccccc4)CC3)nc(N3CCCN(C)CC3)c2cc1OC", "Potency": "24.1 µM (active)"},
      {"smiles": "CNc1ncnc2c1ncn2[C@@H]1O[C@H](COP(=O)(O)O)[C@@H](O)[C@H]1O", "activity change, negative = inhibition": "-11.9%"},
      {"smiles": "Nc1nc2c(ncn2[C@@H]2O[C@H](CO)[C@@H](O)[C@H]2O)c(=O)[nH]1", "activity change, negative = inhibition": "10.9%"},
      {"smiles": "Nc1ncnc2c1ncn2[C@H]1O[C@@H](CSCC[C@@H](N)C(=O)O)[C@H](O)[C@@H]1O", "activity change, negative = inhibition": "1900%"},
      {"smiles": "COc1cc2c(NC3CCN(C)CC3)nc(N3CCCCC3)nc2cc1OCCOCCN1CCCC1", "Potency": "27.1 µM (active)"},
      {"smiles": "COc1cc2c(NC3CCN(C)CC3)nc(N3CCCN(C)CC3)nc2cc1OCCCN1CCOCC1", "Potency": "24.1 µM (active)"},
      {"smiles": "C=CCNc1nc(NC2CCN(C)CC2)c2cc(OC)c(OC)cc2n1", "Potency": "27.1 µM (active)"}
    ]}
  ]
}
